The source of these data is paper PMC4336329 (PLoS ONE, 2015).

Out of some 310,000 compounds screened, about 14,000 (4.5%) showed an effect of 50% or more. Effects have a minus sign here. Many of the other results were omitted from the sample, so strong results are more common in it than they were.
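Note: peak tail current of the secondary pulse compared with the same well before compound.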

The target of the test is human ether-à-go-go-related gene (hERG) potassium channel (human, UniProt Q12809). As to the kind of experiment: primary screen, population patch clamp on CHO cells stably expressing hERG; higher = less effect of the substance.
human ether-à-go-go-related gene (hERG) potassium channel, sequence (Q12809 whole entry, looked up): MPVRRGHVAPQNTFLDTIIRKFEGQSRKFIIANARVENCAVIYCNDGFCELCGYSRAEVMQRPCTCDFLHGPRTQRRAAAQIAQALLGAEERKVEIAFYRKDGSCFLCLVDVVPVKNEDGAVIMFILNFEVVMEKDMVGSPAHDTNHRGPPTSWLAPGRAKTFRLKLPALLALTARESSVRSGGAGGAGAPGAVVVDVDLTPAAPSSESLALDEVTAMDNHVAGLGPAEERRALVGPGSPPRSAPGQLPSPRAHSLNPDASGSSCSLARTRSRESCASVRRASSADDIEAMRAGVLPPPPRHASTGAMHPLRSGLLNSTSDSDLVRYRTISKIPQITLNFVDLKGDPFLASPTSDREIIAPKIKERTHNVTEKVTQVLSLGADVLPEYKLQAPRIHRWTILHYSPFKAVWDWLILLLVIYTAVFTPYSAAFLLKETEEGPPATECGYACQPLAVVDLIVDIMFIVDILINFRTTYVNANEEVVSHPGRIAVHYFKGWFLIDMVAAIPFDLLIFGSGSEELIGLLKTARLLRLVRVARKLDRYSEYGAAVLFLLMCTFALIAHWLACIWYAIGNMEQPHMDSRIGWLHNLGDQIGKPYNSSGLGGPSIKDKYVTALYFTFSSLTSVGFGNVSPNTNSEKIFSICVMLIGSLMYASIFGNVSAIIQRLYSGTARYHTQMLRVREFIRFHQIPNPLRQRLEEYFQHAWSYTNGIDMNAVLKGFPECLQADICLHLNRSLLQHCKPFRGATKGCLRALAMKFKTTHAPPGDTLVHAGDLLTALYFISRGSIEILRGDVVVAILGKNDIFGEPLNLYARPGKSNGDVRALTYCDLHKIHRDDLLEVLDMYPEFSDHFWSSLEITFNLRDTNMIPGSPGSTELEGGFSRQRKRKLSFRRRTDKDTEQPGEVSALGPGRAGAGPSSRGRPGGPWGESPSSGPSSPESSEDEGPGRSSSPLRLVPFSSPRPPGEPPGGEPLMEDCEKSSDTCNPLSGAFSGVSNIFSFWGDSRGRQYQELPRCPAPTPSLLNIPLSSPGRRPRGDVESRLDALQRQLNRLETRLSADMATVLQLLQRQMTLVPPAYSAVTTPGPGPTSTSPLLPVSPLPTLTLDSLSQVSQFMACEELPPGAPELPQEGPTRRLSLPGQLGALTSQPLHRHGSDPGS
With `CCOC(=O)N1CCC(NC(=O)c2cc3c(=O)[nH]c4ccccc4c3n2C)CC1`, the “hERG current change (%, negative = inhibition) at 10uM” value came out at -3.23%.

Regarding `Cc1ccc(/C=N/NC(=S)NCCc2ccccc2)s1`, the “hERG current change (%, negative = inhibition) at 10uM” value is recorded as 27.9%.

Regarding `CN1Cc2ccccc2CC1CNCc1c(C(=O)N2CCCC2)nc2ccccn12` (stereo not shown), the “hERG current change (%, negative = inhibition) at 10uM” value was -73.5%.

As for `COc1ccccc1OCC(O)Cn1c(=N)n(Cc2ccccc2)c2ccccc21.Cl` (stereo not shown), the “hERG current change (%, negative = inhibition) at 10uM” value was -71%.

As to `O=C1N/C(=N\c2ccccn2)SC1Cc1ccc(Cl)cc1` (stereo not shown), the “hERG current change (%, negative = inhibition) at 10uM” value is recorded as 4.11%.

Turning to `O=C(Nc1ccnn1C1CCN(CCCC2CCCC2)CC1)c1ccccc1Cl`, the “hERG current change (%, negative = inhibition) at 10uM” value is -86.4%.

Consider `O=C(CCN1C(=O)C2C3C=CC(C3)C2C1=O)Nc1ccccc1` (stereo not shown), for which the “hERG current change (%, negative = inhibition) at 10uM” value is listed as 21.1%.

Take `CCOC(=O)CSc1nc2cc(C(=O)OC)ccc2c(=O)n1CCN1CCOCC1`: the “hERG current change (%, negative = inhibition) at 10uM” value is reported as -38.4%.

For the compound `CCCOc1ccc(-c2nnn(CC(=O)N3CCCCC3)n2)cc1`, the “hERG current change (%, negative = inhibition) at 10uM” value is given as 12.9%.

As to `CCN(CC)CCCn1c(=S)[nH]c2cc(C(=O)OC)ccc2c1=O`, the “hERG current change (%, negative = inhibition) at 10uM” value was determined as -33%.

For the compound `COC(=O)Cc1csc(Nc2ccc(Cl)cc2)n1`, the “hERG current change (%, negative = inhibition) at 10uM” value is given as 7.01%.

As to `CCCCn1c(O)c(/C(CC)=N/N2CCCCC2c2cccnc2)c(=O)[nH]c1=S` (stereo not shown), the “hERG current change (%, negative = inhibition) at 10uM” value was -27%.

On to `Cc1cccc(C(=O)N2CCC(c3nc(-c4ccc(S(=O)(=O)N5CCOCC5)cc4)no3)CC2)c1`, for which the “hERG current change (%, negative = inhibition) at 10uM” value was found to be -3.33%.

Regarding `CCN(CC)C(=O)C1CCCN(c2ccc([N+](=O)[O-])cc2/C=N/NC(=O)c2cccc(Br)c2)C1` (stereo not shown), the “hERG current change (%, negative = inhibition) at 10uM” value was found to be -0.713%.

Take `Cc1ccc(S(=O)(=O)N2CCN(Cc3nc4ccccc4[nH]3)CC2)cc1C`: the “hERG current change (%, negative = inhibition) at 10uM” value was -45.1%.

`CCCCCCCNC(=O)C1(CC2CC(c3ccccc3)=NO2)CCN(C(=O)c2ccccc2)CC1` (stereo not shown): the “hERG current change (%, negative = inhibition) at 10uM” value is -70.9%.

In the case of `Cc1cccc(N(CC(=O)NCCSCc2ccccc2)S(C)(=O)=O)c1`, the “hERG current change (%, negative = inhibition) at 10uM” value was determined as 26.5%.

Take `CC1(CC(=O)N/N=C/c2ccc(OCc3ccc(Cl)cc3Cl)cc2)OCCCO1`: the “hERG current change (%, negative = inhibition) at 10uM” value was 5.38%.

As for `O=C(OCCOCCN=C1NS(=O)(=O)c2ccccc21)c1ccccc1`, the “hERG current change (%, negative = inhibition) at 10uM” value was determined as 2.47%.

In the case of `CCOc1ccc2nc(NCCCNC(=O)c3cc(OC)c(OC)c(OC)c3)c(C#N)cc2c1`, the “hERG current change (%, negative = inhibition) at 10uM” value was -51.3%.

As for `N#CC(C#N)=C1C=CC=CN1/C(=C\c1ccco1)C(=O)c1ccc(-c2ccccc2)cc1`, the “hERG current change (%, negative = inhibition) at 10uM” value is on record as 3.14%.

On to `O=C(Cn1nc(C(=O)O)c2ccccc2c1=O)Nc1ccc(F)cc1`, for which the “hERG current change (%, negative = inhibition) at 10uM” value is given as 8.44%.

For `COc1ccc(-c2nn(CCC#N)cc2C(=O)Nc2ccccc2)cc1OC`, the “hERG current change (%, negative = inhibition) at 10uM” value came out at -6.03%.

As for `COc1cc(OC)c(NC(=O)CCc2nc(-c3ccc(C)cc3)no2)cc1Cl`, the “hERG current change (%, negative = inhibition) at 10uM” value is 6.21%.

For `COc1ccc(CCC(=O)N2CCN(C(=O)c3ccccc3)CC2)cc1`, the “hERG current change (%, negative = inhibition) at 10uM” value is 5.76%.

Regarding `Cc1cc(=O)c(C(=O)O)nn1-c1cccc(C(F)(F)F)c1`, the “hERG current change (%, negative = inhibition) at 10uM” value is on record as -74.6%.

Regarding `CC(=O)N1N=C(c2ccc(NS(=O)(=O)c3ccccc3)cc2)CC1c1ccco1` (stereo not shown), the “hERG current change (%, negative = inhibition) at 10uM” value is reported as -12.2%.

In the case of `COc1ccccc1C1CCN(c2ccc(CO)cc2[N+](=O)[O-])CC1`, the “hERG current change (%, negative = inhibition) at 10uM” value was 4.52%.

Regarding `COc1ccc(OC)c(-c2nc(C(=O)NC3CCN(Cc4ccccc4)CC3)cc3c2[nH]c2ccccc23)c1`, the “hERG current change (%, negative = inhibition) at 10uM” value is listed as -43.5%.

For the compound `COc1ccc(/C=N/NC(=O)Cn2cnc3ccccc3c2=O)cc1OC`, the “hERG current change (%, negative = inhibition) at 10uM” value is listed as -6.77%.

Turning to `COc1cccc(C(=O)NCCCN2CCN(CCCNC(=O)c3cccc(OC)c3)CC2)c1`, the “hERG current change (%, negative = inhibition) at 10uM” value was -85.4%.

Consider `COc1ccc(C(CC(=O)N2CCCC(C)C2)c2c(OC)cc(OC)c3c(-c4ccccc4)cc(=O)oc23)cc1` (stereo not shown), for which the “hERG current change (%, negative = inhibition) at 10uM” value was 8.57%.

Consider `COc1ccc(C(O)P(=O)(OCc2ccccc2)c2ccc(N(C)C)cc2)cc1` (stereo not shown), for which the “hERG current change (%, negative = inhibition) at 10uM” value was 15.4%.

As for `Cc1sc2nc(CN3CCCC3)nc(N3CCN(S(=O)(=O)c4cccc(F)c4)CC3)c2c1C`, the “hERG current change (%, negative = inhibition) at 10uM” value is reported as -70.1%.

For `CCC(C)NC(=O)CSc1nc2ccc(N3CCOCC3)cc2c(=O)n1CCc1ccccc1` (stereo not shown), the “hERG current change (%, negative = inhibition) at 10uM” value is 3.14%.

`COc1ccc(CN(Cc2cccnc2)S(=O)(=O)c2ccc(-n3cnnn3)c(OC)c2)cc1`: the “hERG current change (%, negative = inhibition) at 10uM” value is given as -46.7%.

As for `COc1ccccc1CCNC(=O)C1CCN(C(=O)/C=C/c2ccccc2)CC1`, the “hERG current change (%, negative = inhibition) at 10uM” value is reported as -13.8%.

Regarding `N#Cc1ccc(/C=N/NC(=O)c2cccc(S(=O)(=O)N3CCOCC3)c2)cc1`, the “hERG current change (%, negative = inhibition) at 10uM” value was determined as 13.3%.

As for `CC(=O)N1CCN(C(=O)c2ccc(OC3CCN(CCc4ccccc4)CC3)cc2)CC1`, the “hERG current change (%, negative = inhibition) at 10uM” value is recorded as 15.6%.

As to `CSc1ccccc1NC(=O)CN(C1CCCCC1)S(C)(=O)=O`, the “hERG current change (%, negative = inhibition) at 10uM” value is -1.49%.

Regarding `CC(C)(CNc1ccc([N+](=O)[O-])cc1Cl)CNS(C)(=O)=O`, the “hERG current change (%, negative = inhibition) at 10uM” value is listed as -1.02%.

As for `COc1cccc(CN(C)CC(=O)Nc2sc3c(c2C#N)CCC3)c1OC`, the “hERG current change (%, negative = inhibition) at 10uM” value is 10.3%.

Consider `CCCCc1cc(=O)oc2c(C)c(OCC(=O)N3CCCC3)ccc12`, for which the “hERG current change (%, negative = inhibition) at 10uM” value is on record as -64.8%.
